# Screens deposited in PubChem by National Center for Advancing Translational Sciences (NCATS).
# VDR inh – Inhibitors of the vitamin D receptor (VDR): qHTS; Potency, µM, for the others: max response, negative = inhibition, most hits filed as inhibitors; Vitamin D3 receptor (Homo sapiens), P11473; 400,000 compounds, 0.93% hits; AID 504847, 2011; VDR-SRC2-3 peptide fluorescence polarization, 2 h; also: % is scaled to controls: 0 for no effect and ±100 for the full control effect
# Target sequence (P11473 whole entry, looked up): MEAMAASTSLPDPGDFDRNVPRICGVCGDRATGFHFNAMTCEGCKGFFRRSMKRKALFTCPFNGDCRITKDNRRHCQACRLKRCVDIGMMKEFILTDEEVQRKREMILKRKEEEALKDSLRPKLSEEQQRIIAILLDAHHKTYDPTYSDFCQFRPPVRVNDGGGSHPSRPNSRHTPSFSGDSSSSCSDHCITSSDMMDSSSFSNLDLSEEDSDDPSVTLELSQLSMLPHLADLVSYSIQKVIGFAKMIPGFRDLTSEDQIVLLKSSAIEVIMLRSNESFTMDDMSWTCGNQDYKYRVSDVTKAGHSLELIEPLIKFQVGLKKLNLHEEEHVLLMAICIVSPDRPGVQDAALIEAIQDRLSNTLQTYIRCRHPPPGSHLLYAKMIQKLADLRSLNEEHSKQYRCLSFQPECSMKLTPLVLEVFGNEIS
#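 Two reagent solutions held at 4 deg C in the dark were dispensed, compounds pinned at 23 nl, and the mixture incubated 2 h at room temperature. Read-out: fluorescence polarization of VDR–SRC2-3 peptide binding.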
# Sfp PPTase inh – qHTS Assay for Inhibitors of Bacillus subtilis Sfp phosphopantetheinyl transferase (PPTase); 4'-phosphopantetheinyl transferase ffp (Bacillus subtilis), Q9F4F7; Biochemical Sfp PPTase activity, qHTS; Potency, µM, inactives show largest response in the series, negative = inhibition, most hits filed as inhibitors; 310,000 compounds, 3.5% hits; AID 1490, 2009;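 also: the enzyme is Sfp with the accession as filed and its product quenches rhodamine fluorescence; 0% = enzyme reaction without inhibitor and -100% = no enzyme wells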
#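 Step 1, compound plus 15 nM Sfp-PPTase, 15 min, room temperature. Step 2, add rhodamine-CoA (5 uM) and BHQ-2-YbbR (12.5 uM). Step 3, read 525/598 nm fluorescence at 0 and 30 min.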
# ALOX12 inh – Primary qHTS assay for inhibitors of human arachidonate 12S-lipoxygenase (ALOX12): Round 2 | Polyunsaturated fatty acid lipoxygenase ALOX12 (Homo sapiens), P18054 | 580,000 compounds, 1.1% hits | purified 12hLO, xylenol orange hydroperoxide absorbance | Potency, µM (highest dose often 108 µM), inactives show at the highest dose activity change, negative = inhibition, hits mostly inhibitors | AID 1671190, 2021; also: % is scaled to controls: 0 for no effect and ±100 for the full control effect
#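 Purified human 12hLO (150 nM final) in 25 mM Hepes, 0.01% Triton X-100, pH 7.0 was preincubated 15 min at room temperature with compound. Then 40 uM arachidonic acid was added, 30 min. Hydroperoxide was read by Fe-XO absorbance ratio 573/405 nm.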
# G9a block – qHTS Assay for Inhibitors of Histone Lysine Methyltransferase G9a. G9a H3K9 monomethylation, AlphaScreen, 2 h. Potency, µM (doses to about 102 µM), for the others: top-dose activity, negative = inhibition, most hits filed as inhibitors. 350,000 compounds, 8.8% hits; also: % is scaled to controls: 0 for no effect and ±100 for the full control effect; nearly all actives have a fitted effect of over 75% in size
# Target sequence (Q96KQ7 913-1193 limits assumed): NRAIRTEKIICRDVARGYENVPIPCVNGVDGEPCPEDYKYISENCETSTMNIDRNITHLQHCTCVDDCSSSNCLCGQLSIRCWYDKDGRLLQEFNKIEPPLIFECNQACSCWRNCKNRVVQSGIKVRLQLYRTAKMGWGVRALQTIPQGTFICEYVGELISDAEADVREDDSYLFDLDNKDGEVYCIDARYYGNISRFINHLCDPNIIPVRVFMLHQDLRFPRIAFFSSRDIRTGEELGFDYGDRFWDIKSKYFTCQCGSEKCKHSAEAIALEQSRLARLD
#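 Chemiluminescent proximity detection of H3K9 monomethylation, read after 10 min bead incubation in the dark. Reaction: 20 nM G9a, 500 nM biotin-H3K9 peptide, 20 uM SAM cofactor, 2 h, room temperature, following 15 min enzyme-compound preincubation.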
# Glioma ERSR ind – qHTS for Inducers of the Endoplasmic Reticulum Stress Response (ERSR) in Human Glioma: qHTS; AID 602332, 2012; U87-MG GRP78 promoter luciferase reporter, 16 h; Potency, µM, for inactives: top-dose activation, actives largely listed as activators; 420,000 compounds, 0.02% hits; also: series mostly up to about 76 µM; % of control where 0% means no effect; nearly all actives have a fitted effect of over 35% in size
#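 Stably transfected U87-MG human glioma cells carrying a GRP78-based luminescent sensor were seeded at 1000 cells/well, pin-dosed with compounds and incubated 16 h. Luciferase reagent was then added, and end-point luminescence was read after 10 min at room temperature.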
# * marks the source's active call; other numbers are inactive results; u = inconclusive; x = no result shown; ! = a repeat was not active; [ ] = remark or other dose. This is one part of a sample in which hits are shown more often than they occur. Calls follow the shape of the dose curve; as a rule, active = well fitted curve in the direction sought with a large enough effect; inconclusive = small, poorly fitted or top-dose-only effect, or another doubt; inactive = no such curve, though single readings can be large; an effect the other way counts as inactive or inconclusive. Potency is read from the fitted curve at half-maximal effect.
SMILES,VDR inh,Sfp PPTase inh,ALOX12 inh,G9a block,Glioma ERSR ind
CCc1ccc2c(c1)NC(c1ccc(C)cc1)=NC(c1cccs1)=N2,-1%,x,7%,13µM*,4%
O=C(O)c1cccc(N2C(=O)C=CC2=O)c1,x,x,-21%,x,1%
O=C(COC(=O)c1c[nH]c2ccccc12)NC(=O)NC1CCCC1,x,x,-2%,x,x
COc1cccc(OCCOc2ccc(/C=C3\C(=N)N4N=C(S(C)(=O)=O)SC4=NC3=O)cc2OC)c1,17%,-7%,u,40µM*,-1%
CC(C)c1nc2cc(NC(=O)c3ccc(=O)[nH]c3)ccc2o1,x,x,0%,x,x
COc1ccc(C(=O)NC(=S)N2CCN(C)CC2)cc1Br,-3%,-14%,0%,45µM*,-2%
O=C(Nc1ccc(S(=O)(=O)Nc2cnc3ccccc3n2)cc1)c1ccccc1,x,x,-20%,x,x
Cc1ccc(S(=O)(=O)N(C(=O)c2ccncc2)c2ccc(OC(=O)c3ccncc3)c3ccccc23)cc1,u,25µM*,-27%,8.9µM*,-2%
O=C(Nc1nncs1)c1cccnc1Cl,-4%,8%,u,1.4µM*,-4%
O=C(CNC(c1ccccc1)c1ccccc1)Nc1ccccc1F,26%,5%,-15%,38%,-2%
C=CCNC(=S)NNC(N)=S,x,x,8.9µM*,x,x
CC(C)c1ccc(N2CC(c3nc(-c4ccccn4)no3)CC2=O)cc1 (centres undefined),x,x,23%,x,x
COc1ccccc1/C=C/C1=NC(=C\C=C/c2ccccc2)/C(=O)O1,u,0%,45µM*,u,-2%
Cc1ccc(Cn2c(O)c(N=NC(=S)Nc3ccccc3F)c3ccccc32)cc1,-1%,8%,-6%,11µM*,-5%
CC(C)C(=O)N1CCN(C(=O)c2nn(C)c(=O)c3ccccc23)CC1,x,x,29%,x,x
COc1cccc(C(=O)NCCS(=O)(=O)NCc2ccc3c(c2)OCO3)c1,-2%,x,10%,40µM*,-4%
CC1CCC(NC(=O)c2cncc(Br)c2)CC1 (centres undefined),x,x,11%,x,x
COc1cc(NS(=O)(=O)c2ccc(NC(=S)NC(=O)c3sc4cc(F)ccc4c3Cl)cc2)nc(OC)n1,u,50µM*,u,u,-2%
O=C(CN1CCCC1)Nc1ccc([N+](=O)[O-])cc1,-27%,22%,-8%,21%[12.7 µM],1%
O=C(Nc1cc(C(F)(F)F)ccc1Cl)c1cccc(OCc2ccccc2)c1,x,x,-11%,x,x
CCc1ccc(-c2cn(C3CCCCC3)c(=S)[nH]2)cc1,-4%,11%,20µM*,u,-3%
COc1ccc(/C=N\NC(=O)c2ccc(F)cc2)cc1COc1cc(F)ccc1[N+](=O)[O-],6%,-5%,314%,x,-3%
COc1cc2ncnc(NCc3cccc(Cl)c3)c2cc1OC,-20%,3%,-20%,40µM*,-4%
C=CCn1c(O)c(N=NC(=O)CNC(=O)/C=C/c2ccco2)c2ccccc21,-5%,u,u,50µM*,-1%
CCc1ccc(CN2CCC(Oc3ccc(C(=O)NCCOC)cc3Cl)CC2)o1,x,x,38%,x,x
SMILES,VDR inh,Sfp PPTase inh,ALOX12 inh,G9a block,Glioma ERSR ind
C[N+]1(CC(=O)OCCCC2CCCCC2)CCOCC1,x,x,11µM*,x,x
CCOc1cc(CNCc2ccco2)ccc1OCc1ccccc1,x,x,-46%,x,x
CCOC(=O)c1ccc(N=C2NC(=O)CS2)cc1,-10%,6%,-17%,20%[59 µM],2%
O=C(CCCSc1nc2ccccc2[nH]1)NCc1ccccc1F,14%,22%,3%,-35%,-1%
O=C(COC(=O)[C@@H]1CC(O)CN1S(=O)(=O)c1ccc([N+](=O)[O-])cc1)NC12CC3CC(CC(C3)C1)C2 (some centres undefined),-26%,7%,-13%,20µM*,-3%
CCCOc1ccc(/C(O)=C2/C(=O)C(=O)N(CCN(C)C)C2c2ccc(O)c(OC)c2)cc1 (centres undefined),27%,8%,x,45µM*,0%
CN1C[C@@H](F)[C@@H](OCc2nc3ccc(C(F)(F)F)cc3[nH]2)C1,x,x,-5%[176 µM],x,x
CN(C)c1ccc(N=Nc2ccccc2C(=O)OCC(=O)N2CCCC2)cc1,13%,-8%,-5%,25µM*,1%
O=C(Nc1ccccc1)C(=O)N1CCN(C(=O)c2cc3ccccc3[nH]2)CC1,x,x,-10%,x,x
COc1ccc(N2C(S)=C(C#N)C(=O)NC23CCCCC3)cc1,50µM*,18µM*,-26%,35µM*,1%
Cc1ccc(-c2csc3nc(CN(C)Cc4ccccc4)[nH]c(=O)c23)cc1,5%,-21%,4%,u,-2%
Cc1ccc(S(=O)(=O)Nc2ccc(SC(F)F)cc2)c(C)c1,2%,4%,16µM*,-11%[59 µM],-2%
O=C(CN1CCCC1)OCCCC1CCCCC1,-6%,7%,-16%,56µM*,-6%
CCCCc1cc(C[C@H]2CNCC[C@H]2CC(=O)N(C)Cc2ccccc2)no1,x,x,8%[176 µM],x,x
CN(C)c1ccc(NC(=O)CCN2CCN(c3ccccn3)CC2)cc1,-10%,-5%,7%,50µM*,-3%
Cc1ccc(C2/C(=C(/O)c3ccccc3)C(=O)C(=O)N2CCN2CCOCC2)o1 (centres undefined),7%,-1%,-16%,u,-4%
CCC(C)C(=O)NCC(OC)c1ccccc1 (centres undefined),x,x,-41%,x,x
COc1cc(/C=N/NC(=O)c2ccc3ccccc3c2)ccc1Oc1ccc([N+](=O)[O-])cn1,-5%,2%,u,1.8µM*,-1%
COc1cc(OC)c(Nc2nc3ccccc3nc2NS(=O)(=O)c2ccccc2)cc1Cl,x,x,-28%,x,x
Cc1c(C(=O)N2CCCC(C)C2)sc2ncnc(N3CCCCC3C)c12 (centres undefined),-14%,79µM*,-5%,19%,-4%
CCOc1ccccc1Nc1nnc(SCC(=O)NC(Cc2c[nH]c3ccccc23)C(=O)O)s1 (centres undefined),-30%,8%,-19%,40µM*,-1%
